# Data published in ChEMBL document CHEMBL1961873, “Compounds: GSK PKIS; Assays: Nanosyn kinase panel” (2012).
# Assays:
# [1] = biological target: T1, Serine/threonine-protein kinase TBK1 (Homo sapiens) (UniProt Q9UHD2); conditions: at 1 µM;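 further: values are mean inhibition of TBK1, screened as part of the GSK published kinase inhibitor set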
# T1 sequence (whole entry): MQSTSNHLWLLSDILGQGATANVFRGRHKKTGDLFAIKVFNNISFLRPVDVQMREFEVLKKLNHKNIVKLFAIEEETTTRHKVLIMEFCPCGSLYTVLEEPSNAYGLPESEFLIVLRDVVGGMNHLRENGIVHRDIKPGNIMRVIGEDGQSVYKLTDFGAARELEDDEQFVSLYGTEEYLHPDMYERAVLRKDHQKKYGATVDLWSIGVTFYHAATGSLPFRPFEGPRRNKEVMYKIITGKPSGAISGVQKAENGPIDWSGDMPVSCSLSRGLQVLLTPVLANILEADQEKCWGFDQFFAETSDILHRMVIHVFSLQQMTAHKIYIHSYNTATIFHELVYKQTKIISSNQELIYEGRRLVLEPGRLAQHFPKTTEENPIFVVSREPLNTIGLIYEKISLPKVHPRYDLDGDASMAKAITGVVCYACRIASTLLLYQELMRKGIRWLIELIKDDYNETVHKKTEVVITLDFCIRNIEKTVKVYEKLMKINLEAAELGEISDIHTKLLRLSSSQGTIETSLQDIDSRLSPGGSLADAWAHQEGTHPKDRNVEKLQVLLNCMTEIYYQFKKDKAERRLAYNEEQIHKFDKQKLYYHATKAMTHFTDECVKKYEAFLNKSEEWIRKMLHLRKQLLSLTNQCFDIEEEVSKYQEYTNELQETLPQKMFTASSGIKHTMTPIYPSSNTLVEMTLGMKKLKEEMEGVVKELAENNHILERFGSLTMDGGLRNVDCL
# [2] = biological target: T2, Testis-specific serine/threonine-protein kinase 1 (Homo sapiens) (UniProt Q9BXA7); conditions: at 0.1 µM
# T2 sequence (whole entry): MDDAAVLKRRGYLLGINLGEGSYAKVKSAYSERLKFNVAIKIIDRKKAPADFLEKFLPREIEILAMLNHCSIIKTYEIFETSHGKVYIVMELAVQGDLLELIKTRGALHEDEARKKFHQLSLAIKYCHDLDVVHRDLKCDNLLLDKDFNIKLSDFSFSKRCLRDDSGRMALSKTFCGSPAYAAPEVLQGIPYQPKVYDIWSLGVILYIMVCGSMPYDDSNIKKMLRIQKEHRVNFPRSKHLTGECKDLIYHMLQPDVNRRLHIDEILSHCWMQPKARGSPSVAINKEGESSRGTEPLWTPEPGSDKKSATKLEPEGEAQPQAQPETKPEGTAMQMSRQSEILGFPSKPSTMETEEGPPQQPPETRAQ
# [3] = biological target: T2, Testis-specific serine/threonine-protein kinase 1 (Homo sapiens); conditions: at 1 µM
# [4] = biological target: T3, Testis-specific serine/threonine-protein kinase 2 (Homo sapiens) (UniProt Q96PF2); conditions: at 0.1 µM
# T3 sequence (whole entry): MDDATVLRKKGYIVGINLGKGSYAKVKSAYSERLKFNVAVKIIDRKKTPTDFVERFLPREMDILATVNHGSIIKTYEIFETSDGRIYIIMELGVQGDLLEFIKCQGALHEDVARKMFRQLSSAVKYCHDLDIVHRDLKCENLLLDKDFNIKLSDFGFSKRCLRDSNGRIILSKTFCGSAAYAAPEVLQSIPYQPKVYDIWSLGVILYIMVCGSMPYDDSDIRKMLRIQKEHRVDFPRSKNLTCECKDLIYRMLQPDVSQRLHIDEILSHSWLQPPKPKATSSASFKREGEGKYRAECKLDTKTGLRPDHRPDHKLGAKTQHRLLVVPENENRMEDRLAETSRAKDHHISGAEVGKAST
# [5] = biological target: T3, Testis-specific serine/threonine-protein kinase 2 (Homo sapiens); conditions: at 1 µM
# [6] = biological target: Casein kinase I isoform alpha (Homo sapiens) (UniProt P48729); conditions: at 0.1 µM
# Casein kinase I isoform alpha (Homo sapiens), sequence (P48729 2-337 limits assumed): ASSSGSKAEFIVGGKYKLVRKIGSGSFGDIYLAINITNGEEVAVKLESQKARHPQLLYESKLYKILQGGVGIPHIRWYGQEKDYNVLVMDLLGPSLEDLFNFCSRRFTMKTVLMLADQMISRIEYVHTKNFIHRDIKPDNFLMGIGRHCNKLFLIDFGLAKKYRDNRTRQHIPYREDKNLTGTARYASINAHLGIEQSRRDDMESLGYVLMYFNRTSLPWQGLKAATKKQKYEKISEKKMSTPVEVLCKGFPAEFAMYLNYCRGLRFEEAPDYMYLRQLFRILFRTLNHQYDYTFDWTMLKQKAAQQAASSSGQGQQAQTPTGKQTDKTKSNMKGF
# [7] = biological target: Casein kinase I isoform alpha (Homo sapiens) (UniProt P48729); conditions: at 1 µM
# [8] = biological target: Casein kinase I isoform gamma-1 (Homo sapiens) (UniProt Q9HCP0); conditions: at 0.1 µM
# Casein kinase I isoform gamma-1 (Homo sapiens), sequence (Q9HCP0 whole entry, looked up, canonical isoform): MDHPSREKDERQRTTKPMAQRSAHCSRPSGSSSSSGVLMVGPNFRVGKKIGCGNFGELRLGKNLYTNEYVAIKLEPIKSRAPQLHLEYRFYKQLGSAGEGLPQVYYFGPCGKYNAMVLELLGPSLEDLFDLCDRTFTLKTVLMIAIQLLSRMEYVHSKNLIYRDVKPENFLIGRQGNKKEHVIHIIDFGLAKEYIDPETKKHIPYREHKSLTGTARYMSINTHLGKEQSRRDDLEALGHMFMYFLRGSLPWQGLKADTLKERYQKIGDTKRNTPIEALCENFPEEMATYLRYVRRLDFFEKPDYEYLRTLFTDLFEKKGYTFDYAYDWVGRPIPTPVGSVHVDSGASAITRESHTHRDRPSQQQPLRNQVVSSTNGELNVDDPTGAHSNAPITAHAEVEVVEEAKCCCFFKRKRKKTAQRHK
# [9] = biological target: Casein kinase I isoform gamma-1 (Homo sapiens) (UniProt Q9HCP0); conditions: at 1 µM
# [10] = biological target: Casein kinase I isoform gamma-2 (Homo sapiens) (UniProt P78368); conditions: at 0.1 µM
# Casein kinase I isoform gamma-2 (Homo sapiens), sequence (P78368 whole entry, looked up, canonical isoform): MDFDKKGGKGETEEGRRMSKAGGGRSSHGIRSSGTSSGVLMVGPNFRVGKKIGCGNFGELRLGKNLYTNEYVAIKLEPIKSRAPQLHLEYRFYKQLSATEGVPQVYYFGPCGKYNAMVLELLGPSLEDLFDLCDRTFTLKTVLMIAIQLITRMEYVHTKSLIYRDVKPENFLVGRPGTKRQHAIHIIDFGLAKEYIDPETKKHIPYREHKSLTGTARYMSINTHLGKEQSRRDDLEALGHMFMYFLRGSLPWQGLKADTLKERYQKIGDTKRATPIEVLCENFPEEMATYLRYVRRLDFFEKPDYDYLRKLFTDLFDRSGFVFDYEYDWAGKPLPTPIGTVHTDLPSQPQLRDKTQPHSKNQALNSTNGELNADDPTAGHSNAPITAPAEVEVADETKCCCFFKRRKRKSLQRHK
# [11] = biological target: Casein kinase I isoform gamma-2 (Homo sapiens) (UniProt P78368); conditions: at 1 µM
# [12] = biological target: Casein kinase I isoform gamma-3 (Homo sapiens) (UniProt Q9Y6M4); conditions: at 0.1 µM
# Casein kinase I isoform gamma-3 (Homo sapiens), sequence (Q9Y6M4 whole entry, looked up, canonical isoform): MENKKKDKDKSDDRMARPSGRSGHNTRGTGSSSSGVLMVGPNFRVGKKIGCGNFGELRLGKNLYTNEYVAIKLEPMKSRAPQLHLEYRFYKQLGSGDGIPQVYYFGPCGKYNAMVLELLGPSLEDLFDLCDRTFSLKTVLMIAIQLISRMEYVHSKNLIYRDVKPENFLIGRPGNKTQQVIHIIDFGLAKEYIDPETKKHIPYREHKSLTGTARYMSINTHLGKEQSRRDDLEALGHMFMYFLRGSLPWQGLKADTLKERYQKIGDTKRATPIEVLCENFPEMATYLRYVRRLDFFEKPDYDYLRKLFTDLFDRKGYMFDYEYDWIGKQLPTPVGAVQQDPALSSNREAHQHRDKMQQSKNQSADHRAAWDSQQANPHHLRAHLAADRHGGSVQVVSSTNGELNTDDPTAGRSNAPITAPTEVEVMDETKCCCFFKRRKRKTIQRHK
# [13] = biological target: Casein kinase I isoform gamma-3 (Homo sapiens) (UniProt Q9Y6M4); conditions: at 1 µM
# [14] = biological target: Cyclin-dependent kinase 1 (Homo sapiens) (UniProt P06493); conditions: at 0.1 µM
# Cyclin-dependent kinase 1 (Homo sapiens), sequence (P06493 whole entry, looked up): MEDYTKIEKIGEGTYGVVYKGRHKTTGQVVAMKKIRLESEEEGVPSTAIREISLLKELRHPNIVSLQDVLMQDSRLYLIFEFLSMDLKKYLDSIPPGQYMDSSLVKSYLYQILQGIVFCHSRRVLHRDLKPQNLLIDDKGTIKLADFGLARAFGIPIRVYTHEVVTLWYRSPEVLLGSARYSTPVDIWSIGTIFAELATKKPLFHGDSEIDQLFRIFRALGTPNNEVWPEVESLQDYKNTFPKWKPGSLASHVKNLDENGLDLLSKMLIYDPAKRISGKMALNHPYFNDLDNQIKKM
# [15] = biological target: Cyclin-dependent kinase 1 (Homo sapiens) (UniProt P06493); conditions: at 1 µM
# [16] = biological target: Cyclin-dependent kinase 2 (Homo sapiens) (UniProt P24941); conditions: at 0.1 µM
# [17] = biological target: Cyclin-dependent kinase 2 (Homo sapiens) (UniProt P24941); conditions: at 1 µM
# [18] = biological target: Cyclin-dependent kinase 2 (Homo sapiens) (UniProt P24941); conditions: at 0.1 µM; remark: listed apart in the source
# [19] = biological target: Cyclin-dependent kinase 2 (Homo sapiens) (UniProt P24941); conditions: at 1 µM; remark: listed apart in the source
# [20] = biological target: CDK3/Cyclin E (Homo sapiens) (UniProt P24864+Q00526); conditions: at 0.1 µM;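 further: reported percentages are mean inhibition values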
# CDK3/Cyclin E (Homo sapiens), sequence (P24864 whole entry, looked up): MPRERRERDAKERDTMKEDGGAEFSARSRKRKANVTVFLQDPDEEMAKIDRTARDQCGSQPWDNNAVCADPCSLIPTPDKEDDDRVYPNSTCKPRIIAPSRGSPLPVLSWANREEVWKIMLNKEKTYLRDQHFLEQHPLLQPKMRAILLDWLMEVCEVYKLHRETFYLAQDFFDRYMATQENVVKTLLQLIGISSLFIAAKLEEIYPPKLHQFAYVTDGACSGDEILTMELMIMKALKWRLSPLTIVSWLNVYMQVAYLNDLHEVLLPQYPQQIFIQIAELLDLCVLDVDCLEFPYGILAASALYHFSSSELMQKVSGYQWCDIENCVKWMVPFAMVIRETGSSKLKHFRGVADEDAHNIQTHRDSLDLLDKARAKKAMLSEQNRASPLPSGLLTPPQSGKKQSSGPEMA
# CDK3/Cyclin E (Homo sapiens), sequence (Q00526 whole entry, looked up): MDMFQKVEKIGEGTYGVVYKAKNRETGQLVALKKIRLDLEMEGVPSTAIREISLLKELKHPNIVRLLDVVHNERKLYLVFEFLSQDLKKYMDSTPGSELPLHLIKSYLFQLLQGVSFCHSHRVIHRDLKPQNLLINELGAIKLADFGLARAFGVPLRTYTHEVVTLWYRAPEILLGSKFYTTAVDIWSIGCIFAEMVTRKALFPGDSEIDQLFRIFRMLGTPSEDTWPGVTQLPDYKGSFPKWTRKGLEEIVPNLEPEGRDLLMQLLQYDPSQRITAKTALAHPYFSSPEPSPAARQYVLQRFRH
Structure (SMILES),inhibition [1] [%],inhibition [2] [%],inhibition [3] [%],inhibition [4] [%],inhibition [5] [%],inhibition [6] [%],inhibition [7] [%],inhibition [8] [%],inhibition [9] [%],inhibition [10] [%],inhibition [11] [%],inhibition [12] [%],inhibition [13] [%],inhibition [14] [%],inhibition [15] [%],inhibition [16] [%],inhibition [17] [%],inhibition [18] [%],inhibition [19] [%],inhibition [20] [%]
Cc1nnc(-c2ccc(C)c(-c3ccc(C(=O)Nc4cccc(C#N)c4)cc3)c2)o1,5,0.97,2.9,1.4,2.16,8.37,6.82,1.85,2.59,1.7,1.54,1.46,0.25,0.88,1.11,1.13,0.6,1.82,2.15,4.52
COC(=O)Nc1nc2cc(Oc3ccc(NC(=O)Nc4cccc(C(=O)O)c4)cc3)ccc2[nH]1,2.42,0.41,0.96,0.4,0.93,2.25,0.72,-2.42,-2.13,-2.21,-2.28,-2.29,-0.39,-2.2,0.34,-1.03,4.44,1.71,1.67,1.76
COc1cc(C)c(NC(=O)CN(C)C)cc1Nc1nc(Nc2cccc(F)c2C(N)=O)c2cc[nH]c2n1,25.5,61.6,89.3,31.8,73.2,-0.74,21.5,2.04,12.9,1.61,20,1.69,20.6,-0.88,-1.98,0.1,-9.04,-0.26,0.04,-0.76
CCN1CCC(CC(=O)Nc2n[nH]c3nc(-c4cccs4)c(Br)cc23)CC1,1.1,-1.56,-1.9,-1.62,-1.24,0.63,-0.71,-2.56,-1.74,-1.74,-0.99,-2.3,0.47,0.69,5,0.61,6.41,-0.6,5.24,-0.39
CS(=O)(=O)Nc1ccc(N/C=C2\C(=O)Nc3ccccc32)cc1,14.2,0.15,2.2,-1.89,-1.19,-2.3,7.96,-1.92,1.81,-1.68,2.22,0.3,3.9,1.78,9.18,1.42,18.1,2.53,22,3.36
CS(=O)(=O)CCN(CC#N)Cc1ccc(-c2ccc3ncnc(Nc4ccc(OCc5cccc(F)c5)c(Cl)c4)c3c2)o1,1.61,1.37,1.5,0.63,1.39,1,2.88,-2.14,-3.1,-1.98,-2.18,-1.66,-4.35,-3.13,-3.04,-1.63,-2.87,-2.44,-4.09,-2.24
COc1ccc(-c2coc3ncnc(N)c23)cc1,7.65,4.08,3.27,1.1,0.95,6.3,4.04,4.29,4.94,4.25,6.12,3.42,5.14,1.77,3.58,2.89,0.12,6.07,7.82,4.84
CNC(=O)c1cncc(/C=C/c2c(Cl)cccc2Cl)c1,4.76,3.51,4.44,1.15,3.45,2.31,6.99,4.49,6.18,2.94,7.62,1.61,4.59,-1.13,-0.82,0.92,-0.22,-0.41,3.85,-4.75
COc1ccc(-c2nn3ncccc3c2-c2ccnc(Nc3ccc(Cl)c(C(F)(F)F)c3)n2)cc1,2.16,2.65,4.89,2.27,5.15,-4.74,0.96,1.89,2.18,1.23,1.48,2.03,0.7,0.45,0.2,1.46,-2.2,1.44,1.76,1.87
CCn1c(-c2nonc2N)nc2c(C#CC(C)(C)O)nc(OC[C@@H](N)c3ccccc3)cc21,3.45,9.5,53.4,0.46,-0.44,-0.17,0.97,-1.79,2.42,-1.05,2.82,-1.72,1.57,-0.31,-0.33,0.3,5.96,-0.8,1.32,-0.42
CCCN1CCC=C(c2ccc(Nc3nc(Nc4ccccc4C(N)=O)c4cc[nH]c4n3)c(C)c2)C1,9.03,29.9,76.7,7.28,37.6,8.97,47.6,22.5,59.8,31.1,,36.1,69.3,2.18,7.53,5.19,22.5,3.79,28.3,-2.97
c1cnn2ncc(-c3ccnc(Nc4ccc5c(c4)OCCO5)n3)c2c1,23.9,4.39,18.1,2.63,4.19,9.95,44.9,4.47,22.1,7.95,46.9,6.57,38,71.3,92.9,65.5,86.1,73.6,,36.9
O=C1NC(=O)C(c2cccc(Cl)c2)=C1Nc1ccc(O)c(Cl)c1,23.9,1.11,1.63,-0.57,0.16,1.72,9.44,0.2,1.3,0.09,0.54,1.06,0.9,0.73,7.55,1.84,6.86,2.79,10.6,3.01
